A selection: hits, their analogues and other compounds. The true share with any hit is near 17%.
TDP1 cell noCPT: qHTS for Inhibitors of human tyrosyl-DNA phosphodiesterase 1 (TDP1): qHTS in cells in absence of CPT. 420,000 tested, 15% active. DT40 Tdp1-/- hTDP1 cells, no CPT, ATP luminescence, 48 h. Potency, µM (highest dose often 46.2 µM), for inactives: at the top dose activity change, negative = growth inhibition, actives largely listed as inhibitors; note: % is set by controls: 0 for no effect and ±100 for the full control effect; nearly all actives have a fitted effect of over 55% in size
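Stably hTDP1-transfected Tdp1-null chicken DT40 cells were treated with library compounds minus camptothecin and grown for at least 48 hr at 37 °C, after which cellular ATP was quantified by luminescence.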
HT1080 IDH1KD tx: HT-1080 IDH1 knockdown cell toxicity (counter line) | HT-1080 IDH1 knockdown viability, ATP luminescence, 48 h | Potency, µM (series often up to 46.1 µM), without a hit: at the highest dose activity, negative = toxicity, most hits filed as cytotoxic | 360,000 tested, 2% active | AID 686971;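 note: 0% = DMSO wells and -100% = cell-free medium wells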
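In this qHTS, HT-1080 cells depleted of IDH1 are exposed for 48 h at 37 °C to compound titrations. Toxicity is scored from CellTiter-Glo luminescence, with DMSO as full viability and medium alone as none.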
TDP1 cell CPT: growth inhibition of DT40 Tdp1-/-;hTDP1 cells with camptothecin (screen for TDP1 inhibitors). 420,000 tested, 12% active. AID 686979. Potency, µM (titrated, usually from 46.2 µM), for inactives: top-dose activity change, negative = growth inhibition, usual class: inhibitors. chicken DT40 Tdp1-/-;hTDP1 cells + 20 nM CPT, ATP luminescence, 48 h; note: % is set by controls: 0 for no effect and ±100 for the full control effect; nearly all actives have a fitted effect of over 55% in size
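Cell growth measured by CellTiter-Glo luminescence after a minimum 48 h, 37 C compound exposure with 20 nM CPT in Tdp1-knockout DT40 cells stably expressing hTDP1, seeded 400/well; qHTS titration format.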
HepG2 viability: kills HepG2 cells in TGF-b inhibitor counter-screen; HepG2 CAGA-GFP viability, ATP luminescence, 18 h; Potency, µM (highest dose often 46.1 µM), without a hit: at the highest dose activity change, negative = cytotoxicity, most hits filed as cytotoxic; 410,000 tested, 0.76% active
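CellTiter-Glo luminescence gave cytotoxicity after 18 hours at 37 degrees C. The cells were HepG2 CAGA-GFP in 1% FBS DMEM, stimulated with 500 pg/mL TGF-beta after compound addition. %Activity was normalised to no-cell wells (complete cell-killing) and DMSO (no toxicity), and curves were fitted and classified.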
HT1080-NT tox: kills 2HG-producing HT-1080-NT fibrosarcoma cells; HT-1080-NT fibrosarcoma viability, CellTiter-Glo ATP luminescence, 48 h; Potency, µM (series often up to 46.1 µM), inactives show top-dose activity, negative = less viability, most hits filed as cytotoxic; 360,000 tested, 1.6% active;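 note: NT is the 2HG producing partner of a matched IDH1 knockdown line; 0% = DMSO-treated cells and -100% = media-only wells without cells; nearly all actives have a fitted effect of over 55% in size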
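Read-out is CellTiter-Glo luminescence after 10 minutes at room temperature, following 48 hours' compound treatment of HT-1080-NT cells (750 cells/well, RPMI, 5% FBS, 37 degrees C).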
TGFb SMAD3 inh: TGF-b pathway inhibition | HepG2 CAGA-GFP TGF-b/SMAD3 reporter, GFP fluorescence, 18 h; TGF-beta stimulated, 500 pg/mL final | Potency, µM (doses to about 46.1 µM), inactives show at the highest dose activity, negative = inhibition, actives largely listed as inhibitors | 410,000 tested, 1.2% active | AID 588855; note: % is set by controls: 0 for no effect and ±100 for the full control effect; nearly all actives have a fitted effect of over 65% in size
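Smad-responsive CAGA-GFP expression was quantified in HEPG2 cells exposed to compounds and 500 pg/mL final TGF-beta for 18 h at 37 degrees C; unstimulated wells defined full inhibition.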
An asterisk follows results filed as active; ? = inconclusive; / = not tested or not shown; [ ] = another dose, or the depositor's remark. Calls come from the whole dose curve; as a rule, active = well fitted curve in the direction sought with a large enough effect; inconclusive = small, poorly fitted or top-dose-only effect, or another doubt; inactive = no such curve, though single readings can be large; an effect the other way counts as inactive or inconclusive. Potency is the fitted concentration of half-maximal effect.

SMILES	TDP1 cell noCPT	HT1080 IDH1KD tx	TDP1 cell CPT	HepG2 viability	HT1080-NT tox	TGFb SMAD3 inh
O=C(CN1CCSc2ccccc21)NCc1ccccc1F	/	/	/	-4%	/	0%
COC(=O)C1=Cc2cc(OC)cc([N+](=O)[O-])c2OC1N1CCOCC1 (stereo not drawn)	26µM*	5%	?	-9%	3%	5%
CCc1nc2c(OCc3ccc(C(=O)OC)cc3)cccn2c1N(C)C(=O)c1ccc(C)cc1	18µM*	-26%	23µM*	-34%	-5%	-10%
O=C(C[n+]1csc2ccccc21)c1ccc(O)c(O)c1	16µM*	/	?	-6%	/	?
CCOC(=O)c1ccc(OCC2NCCc3cc(OC)c(OC)cc32)cc1 (stereo not drawn)	?	-1%	?	2%	8%	4%
O=S(=O)(C/C(=C/CO)S(=O)(=O)c1ccccc1)c1ccccc1	2.3µM*	2µM*	0.82µM*	16µM*	7.1µM*	?
COc1cccc(CN(C)C(=O)c2ccc(S(=O)(=O)Nc3ccccc3F)cc2)c1OC	?	3%	?	3%	-4%	-8%
Cc1ccc(-n2nc(C)c(NC(=O)CCl)c2C)cc1C	8.2µM*	?	8.2µM*	-68%	?	?
CC(C)(C)c1nc[nH]c(=O)c1Br	-5%	7%	3%	-1%	13%	6%
CCOC(=O)C1=C(C)N(C)C(=O)NC1c1ccccc1OC (stereo not drawn)	-29%	16%	?	-8%	21%	-9%
CC[C@]12CCCN3CCc4c(n(c5ccccc45)C(=O)C1)C32 (stereo partly drawn)	?	?	?	-3%	-19%	39%
CCOC(=O)C1(Cc2cccc(Cl)c2)CCCN(C(=O)c2cn[nH]c2)C1 (stereo not drawn)	0%	14%	-18%	-5%	3%	0%
Cc1cc(C)c(C(=O)COc2cccnc2[N+](=O)[O-])cc1C	5.8µM*	?	4.1µM*	-71%	?	?
O=C(NCc1ccccc1F)C1CCCN1S(=O)(=O)c1ccc(F)cc1 (stereo not drawn)	-23%	0%	?	3%	-5%	16%
COc1cccc(-c2nn(C)c3sc(C(=O)NCc4cc(OC)ccc4OC)cc23)c1	?	/	?	-11%	/	-5%
OC(CNC1CCCC1)COc1ccc(-c2ccccc2)cc1 (stereo not drawn)	?	?	?	-7%	?	-16%
COc1ccc(OC)c2[nH]c(C(=O)N/N=C/c3ccccc3O)cc12	3.7µM*	?	5.2µM*	-12%	?	?
COc1cc(-c2noc(-c3ccc(N4CCCCC4)c([N+](=O)[O-])c3)n2)cc(OC)c1OC	-1%	/	-3%	20%	/	16%
Cc1nc(C(=O)NNC(=O)c2c(-c3c(Cl)cccc3Cl)noc2C)cs1	16µM*	?	?	-26%	?	?
CC[C@@H]1CC=C[C@H]2[C@H]1C(=O)N(Cc1ccccc1)[C@H]2c1ccoc1	15µM*	?	16µM*	-33%	?	13µM*
CCN(CC)c1ccc(C(NC(C)=O)NC(C)=O)cc1	8%	2%[9.24 µM]	5%	-3%	4%	7%
COc1ccc(/C=N/Nc2ncnc(Cl)c2N)cc1OC	?	20%	5%	2%	13%	-3%
Cc1ccc2[nH]cc(S(=O)(=O)c3ccc(F)cc3)c(=O)c2c1	9.2µM*	-2%	?	-12%	-4%	-18%
CN(CCCC(=O)Nc1ccncc1)S(=O)(=O)c1ccc(Cl)cc1	23µM*	-2%	16µM*	-22%	-2%	-18%
Cc1ccc2oc(-c3cc(NC(=O)c4oc5ccccc5c4C)ccc3Cl)nc2c1	-81%	/	0.016µM*	-5%	/	-2%
SMILES	TDP1 cell noCPT	HT1080 IDH1KD tx	TDP1 cell CPT	HepG2 viability	HT1080-NT tox	TGFb SMAD3 inh
Cc1cccc(OCC(=O)Nc2ccc(-c3nc4cc(C)ccc4o3)c(O)c2)c1	?	/	15µM*	2%	/	6%
COC(CN(C(=O)CCl)C(C(=O)NC1CCCCC1)c1ccc(C)cc1)OC (stereo not drawn)	13µM*	8%	16µM*	0%	8%	2%
Cc1ccc(C)c(OCC(=O)Nc2cc(NC(=O)COc3cc(C)ccc3C)cc(C(=O)O)c2)c1	?	-15%	1%	-2%	-8%	-22%
O=C(NCCCn1ccnc1)c1ccncc1	-7%	-1%	3%	-7%	-14%	22%
O=C(N/N=C/C(Br)=C/c1ccccc1)c1n[nH]c2c1CCC2	4.1µM*	7.9µM*	2.6µM*	-20%	?	-10%
O=S(=O)(c1c(F)cccc1F)N1CCCC2CCCCC21 (stereo not drawn)	21µM*	1%	?	-24%	0%	?
Cc1cc(Nc2cccc(Cl)c2)nc2ccc(NC(=O)Cc3cccc(C(F)(F)F)c3)cc12	7.3µM*	/	9.2µM*	-59%	/	?
O=S(=O)(c1ccc(Cl)c(Cl)c1)c1snnc1-c1ccccc1	3.3µM*	8.2µM*	2.6µM*	16µM*	16µM*	?
Cc1ccc(CN2C(=O)c3ccccc3Sc3ccc(C(=O)NCc4ccco4)cc32)cc1	?	/	-21%	-21%	/	0%
CCCn1c(SCc2nc3sc(C)c(C)c3c(=O)[nH]2)nc2ccccc2c1=O	15µM*	6%	?	3%	2%	-9%
COc1cc(C(=O)N=c2sc3ccccc3n2C)cc(OC)c1OC	8.2µM*	-1%	7.3µM*	-14%	-2%	6%
Cc1ccc(Nc2nc(NCc3ccccc3)nc3ccsc23)c(C)c1	6.5µM*	?	23µM*	-9%	?	?
CC(C)(C)OC(=O)C[C@H]1C/C=C\C[C@H](CC(=O)N[C@H](CO)Cc2ccccc2)C(=O)N[C@@H](Cc2ccccc2)COC1=O	15µM*	3%	16µM*	-1%	17%	?
COc1ccc(OCC(O)COc2ccc(OC)cc2)cc1	?	0%	-21%	-6%	-4%	11%
Cc1cccc(C)c1NC(=O)C(c1ccccc1)N1CCC2(CC1)OCCO2 (stereo not drawn)	-18%	-3%	-9%	-3%	-2%	14%
